Source: PubChem
JMJD2A Tudor – qHTS Assay for Inhibitors of JMJD2A-Tudor Domain. Lysine-specific demethylase 4A (Homo sapiens), O75164. AlphaScreen JMJD2A-Tudor / H3K4me3 peptide binding. Potency, µM (doses to about 114 µM), for inactives: top-dose activity change, negative = inhibition, actives largely listed as inhibitors. 390,000 tested, 4.4% active. AID 504339, 2011; also: % is scaled to controls: 0 for no effect and ±100 for the full control effect; nearly all actives have a fitted effect of over 50% in size
Target sequence (O75164 whole entry, looked up, the tested form may be a part): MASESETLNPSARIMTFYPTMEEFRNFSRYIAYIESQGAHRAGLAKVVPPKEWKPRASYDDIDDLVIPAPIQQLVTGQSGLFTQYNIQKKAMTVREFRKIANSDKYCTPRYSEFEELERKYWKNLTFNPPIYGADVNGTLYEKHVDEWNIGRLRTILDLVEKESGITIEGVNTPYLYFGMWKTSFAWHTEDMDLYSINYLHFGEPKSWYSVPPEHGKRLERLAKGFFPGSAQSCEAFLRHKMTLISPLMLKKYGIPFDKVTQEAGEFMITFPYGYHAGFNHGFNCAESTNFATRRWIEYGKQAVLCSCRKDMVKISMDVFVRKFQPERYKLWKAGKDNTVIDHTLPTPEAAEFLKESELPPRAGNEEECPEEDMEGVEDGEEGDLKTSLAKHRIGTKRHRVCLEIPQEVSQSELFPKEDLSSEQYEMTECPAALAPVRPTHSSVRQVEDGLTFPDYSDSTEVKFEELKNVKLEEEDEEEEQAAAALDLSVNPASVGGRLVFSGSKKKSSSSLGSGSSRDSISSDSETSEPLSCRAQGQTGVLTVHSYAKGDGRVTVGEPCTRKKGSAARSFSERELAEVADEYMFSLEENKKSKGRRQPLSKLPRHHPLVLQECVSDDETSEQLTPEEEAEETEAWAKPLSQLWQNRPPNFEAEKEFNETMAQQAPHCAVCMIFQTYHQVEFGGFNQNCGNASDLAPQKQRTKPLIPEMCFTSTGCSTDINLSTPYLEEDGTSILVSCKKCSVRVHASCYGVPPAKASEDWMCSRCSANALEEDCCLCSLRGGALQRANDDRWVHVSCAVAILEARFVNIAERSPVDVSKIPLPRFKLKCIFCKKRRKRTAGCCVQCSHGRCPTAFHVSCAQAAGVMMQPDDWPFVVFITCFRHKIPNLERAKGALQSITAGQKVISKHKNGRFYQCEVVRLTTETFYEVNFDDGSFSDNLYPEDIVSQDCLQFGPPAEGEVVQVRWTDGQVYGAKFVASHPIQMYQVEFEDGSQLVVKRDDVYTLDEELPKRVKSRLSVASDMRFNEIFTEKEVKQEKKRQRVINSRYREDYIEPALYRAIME
G9a inh – qHTS Assay for Inhibitors of Histone Lysine Methyltransferase G9a; Potency, µM (titrated, usually from 102 µM), for inactives: top-dose activity, negative = inhibition, most hits filed as inhibitors; G9a H3K9 monomethylation, AlphaScreen, 2 h; 350,000 tested, 8.8% active; Histone-lysine N-methyltransferase EHMT2 (Homo sapiens), Q96KQ7; AID 504332, 2011; also: % is scaled to controls: 0 for no effect and ±100 for the full control effect; nearly all actives have a fitted effect of over 75% in size
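Step 1: enzyme (final 20 nM) with compound, 15 min RT. Step 2: substrate peptide 500 nM and SAM 20 uM, 2 h RT. Step 3: anti-H3K9me1 antibody and AlphaScreen beads, 10 min, then plate read.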
BAZ2B block – qHTS Assay for Inhibitors of BAZ2B; AlphaScreen BAZ2B-H3K14Ac peptide displacement; Potency, µM (top dose mostly 114 µM), for the others: at the highest dose activity change, negative = inhibition, usual class: inhibitors; 360,000 tested, 4.4% active; AID 504333, 2011; also: % is scaled to controls: 0 for no effect and ±100 for the full control effect; nearly all actives have a fitted effect of over 60% in size
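Compounds, titrated to a top concentration of 110 uM, were incubated 30 min at room temperature with preformed BAZ2B/acetyl-K14 H3 peptide complex (50 nM each). Proximity signal was measured by AlphaScreen after 20 min with beads.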
HP1b binding inh – HTS for Inhibitors of HP1-beta Chromodomain Interactions with Methylated Histone Tails; Chromobox protein homolog 1 (Homo sapiens), P83916; AlphaScreen HP1-beta / biotin-H3K9me3 peptide binding; Potency, µM (doses to about 114 µM), without a hit: at the top dose activity change, negative = inhibition, most hits filed as inhibitors; 390,000 tested, 0.56% active; also: nearly all actives have a fitted effect of over 70% in size
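Compound inhibition of the preformed complex between 50 nM HP1-beta and 50 nM biotinylated H3K9me3 peptide was read by AlphaScreen. Buffer was PBS pH 7.4 with 0.01% Tween-20. Incubations ran 30 min at room temperature, with 10 ug/mL donor/acceptor beads.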
GLS inh – qHTS for Inhibitors of Glutaminase (GLS). Potency, µM (series often up to 45.5 µM), for inactives: at the highest dose activity change, negative = inhibition, hits mostly inhibitors. Glutaminase kidney isoform, mitochondrial (Homo sapiens), O94925. GLS enzymatic activity, qHTS titration. AID 624170, 2012. 410,000 tested, 0.21% active; also: % is scaled to controls: 0 for no effect and ±100 for the full control effect
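hKGA in 45 mM KH2PO4 (pH 8.2), 0.02% Tween-20 with compound, then 1mM L-Glutamine (stock as added) plus glutamate oxidase/HRP/Amplex red coupling mix. Fluorescence read initially and after 30 min at RT; signal change reflects glutamate formation.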
* hit, by the source's call; ? = inconclusive; nt = not tested or not shown; ! = repeats disagree; [ ] = remark or other dose. The list is not random: actives were taken first. Their share in the collection is about 10%. Calls follow the shape of the dose curve; as a rule, active = well fitted curve in the direction sought with a large enough effect; inconclusive = small, poorly fitted or top-dose-only effect, or another doubt; inactive = no such curve, though single readings can be large; an effect the other way counts as inactive or inconclusive. Potency is read from the fitted curve at half-maximal effect.

SMILES | JMJD2A Tudor | G9a inh | BAZ2B block | HP1b binding inh | GLS inh
O=C(NCCc1ccccc1)c1cc2ncc(Br)cn2n1 | -25.1% | -6.8%[12.7 µM] | 50.1µM* | 30.6% | -28.8%
CCCc1ccc(C(=O)NNc2ccccc2F)cc1 | -9.6% | 56.2µM* | -14.1% | 62.9% | -0.7%
CC1=NNC(=O)C1C(c1ccccc1)C1C(=O)NN=C1C (stereo not drawn) | nt | ? | -11.0% | nt | nt
O=C1NC(c2ccccc2)=C(c2ccc3ccccc3n2)C(c2ccncc2)N1 (stereo not drawn) | -23.3% | 50.1µM* | 0.9% | 8.2% | -3.6%
CC[N+](C)(CC)CCC(c1ccccc1)C1CCCCC1 (stereo not drawn) | ? | ? | 50.1µM* | ? | -1.1%
CC(=Nc1ccccc1)C1=C(O)COC1=O | -7.7% | -21.0% | ? | 32.3% | 4.9%
O=C(COC(=O)C12CC3CC(CC(C3)C1)C2)NCCc1ccccc1 | 10.4% | 8.8%[12.7 µM] | 11.0% | 31.2% | -11.0%
O=C(CCN=C1NS(=O)(=O)c2ccccc21)OCC(=O)c1ccccc1Cl | -14.9% | 56.2µM* | 0.2% | 10.0% | 4.8%
COc1ccc(OC)c(CNS(=O)(=O)c2ccc3[nH]c4c(c3c2)CCCCC4)c1 | 35.5µM* | 12.6µM* | ? | ? | 8.2%
CCCc1c(C(=O)Nc2ccc(F)cc2F)cnn1-c1ccccc1 | 4.7% | 7.1% | 0.2% | 90.7% | -5.1%
COc1ccc(C(=O)N2CCN(c3ccc(NC(=O)Cc4ccccc4)cc3)CC2)cc1 | -13.6% | nt | -1.6% | 19.3% | -7.5%
O=C1c2cccc3cccc(c23)C(=O)N1CCCc1n[nH]c(=S)n1-c1ccccc1 | 12.6µM* | 3.98µM* | -4.8% | 12.7% | 3.98µM*
Cc1ccc(N2CC(C(=O)OCC(=O)Nc3cc(C)on3)CC2=O)c(C)c1 (stereo not drawn) | -3.8% | 16.7% | -15.7% | 25.5% | -4.2%
C=C(C)C(=O)Nc1cccc(C2=NOC3(C2)C[C@@H](C(N)=O)N(C(=O)c2ccc(Cl)cc2)C3)c1 (stereo partly drawn) | 7.08µM* | ? | 11.2µM* | 7.94µM* | 10µM*
COc1ccc(CNC(=O)c2cc3cccc4c3n2CC(C)S4)cc1 (stereo not drawn) | 12.4% | ? | 2.9% | 90.7% | -2.8%
O=C(OCC#CCSc1nnc(-c2cccc3ccccc23)o1)c1ccc(F)cc1F | 25.9% | nt | nt | nt | nt
O=C(CNC(=O)C1CCCCC1)OCc1ccccc1 | 10.8%[57.1 µM] | nt | nt | 11.1%[57 µM] | nt
CCc1nc2ccc(C(=O)NCc3ccc(OC)cc3)cn2c1N(CC)CCOC | nt | nt | nt | nt | 1.6%
CC(C)CC(N)c1csc(NC(=O)c2cc(C(C)(C)C)nn2Cc2ccccc2)n1 (stereo not drawn) | nt | nt | nt | nt | 1.6%
S=c1nc(-c2ccccc2Br)[nH][nH]1 | 0.794µM* | 0.794µM* | 12.0% | ? | 0.4%
Cc1ccc(/C=N/Nc2cccc(C(=O)O)c2)s1 | ? | ? | -35.3% | 4.7% | 12.2%
Cc1cc(N2CCCCC2)nc2ccc(NC(=O)/C=C/c3ccccc3OC(C)C)cc12 | -21.2% | -30.5%[59 µM] | -17.8% | 8.8% | 2.0%
CC(Oc1ccccc1Cl)C(=O)Nc1ccc(S(=O)(=O)N2CCN(C)CC2)cc1 (stereo not drawn) | 50.1µM* | nt | nt | -16.1%[57 µM] | -8.3%
CCN(CC)S(=O)(=O)c1ccc(NC(=O)[C@H](CSCc2ccccc2)N2Cc3ccccc3C2=O)cc1 | -15.8% | 1.7%[59 µM] | -27.1% | 38.5% | 0.0%
COc1cccc(OCCCN2CCCCC2)c1 | -11.7% | -5.7% | 5.5% | 13.8% | -2.1%
SMILES | JMJD2A Tudor | G9a inh | BAZ2B block | HP1b binding inh | GLS inh
Cc1ccc(NC(=S)NCC23C=CC(O2)C2C(=O)N(c4ccc(C)cc4)C(=O)C23)cc1 (stereo not drawn) | 89.1µM* | 7.94µM* | -26.7% | ? | 6.7%
O=c1oc2c3c(ccc2c2ccccc12)OCN(Cc1ccc(Cl)cc1)C3 | -15.3% | 1.41µM* | -27.3% | 38.6% | 16.7%
CSCCC(NC(=O)c1ccco1)C(=O)NCC1CCCO1 (stereo not drawn) | -1.4% | -2.2%[12.7 µM] | -3.2% | 41.8% | 6.5%
O=C(O)c1ccc(CNC(=O)C2CCN(S(=O)(=O)c3ccc4c(c3)OCCO4)CC2)cc1 | nt | nt | nt | nt | 0.7%
Cc1cc(C)c2c(N)c(C(=O)NC3CCCC3)sc2n1 | -8.1% | 35.5µM* | -2.1% | 44.0% | -18.9%
CCOc1ccc(CCNC(=O)Cn2ncn3c(cc4ccccc43)c2=O)cc1OCC | 2.2% | 0.4%[59 µM] | 3.3% | 23.4% | -0.5%
COc1ccc(C(=O)Oc2c(CN3CCOCC3)cc(Cl)c3cccnc23)cc1 | ? | ? | 50.1µM* | 33.5% | -7.6%
O=C(CSC1=Nc2ccccc2N=C(c2ccc(F)cc2)C1)Nc1cc(F)ccc1F | -17.3% | -25.4%[59 µM] | -14.2% | 19.3%[57 µM] | -0.8%
COc1ccccc1OCC(=O)Nc1cc(S(=O)(=O)N2CCOCC2)ccc1N1CCCCC1 | -25.3% | nt | nt | -20.1% | 23.0%
N#CCCN(C(=O)COC(=O)C12CC3CC(CC(O)(C3)C1)C2)c1ccc(F)cc1 | -5.4% | 1.41µM* | 13.1% | 18.5% | -3.1%
CCCN(C(=O)Cc1nc(N)n[nH]1)C1(C(=O)Nc2ccccc2C)CCCCC1 | ? | 4.8%[12.7 µM] | 44.7µM* | 20.4% | 3.7%
COc1cccc(-c2noc(Cn3nc(C)c([N+](=O)[O-])c3C)n2)c1 | -11.6% | 39.8µM* | -0.1% | -11.9% | -8.6%
Nc1c(-c2nc(-c3ccncc3)no2)nnn1CC(=O)Nc1ccccc1 | -29.0% | -21.8%[59 µM] | -38.2% | 191.1% | -3.1%
Cc1ccsc1/C=N/n1c(-c2ccco2)n[nH]c1=S | 7.08µM* | 0.794µM* | -21.5%[57.1 µM] | -10.4% | -20.0%
O=[N+]([O-])c1cccc(CN2C(COCc3ccccc3)CCC=CS2(=O)=O)c1 (stereo not drawn) | -20.0% | nt | nt | 19.2% | nt
CCOc1cc(C2CC(=O)N3CN(C4CCCCC4)CSC3=C2C#N)ccc1O (stereo not drawn) | 79.4µM* | 2.24µM* | -25.0% | ? | 14.0%
COCCNC(=O)CCCn1c(SCC(=O)Nc2cccc(C)c2)nc2c(sc3ccccc32)c1=O | 2.0% | 1.1%[59 µM] | ? | 41.4% | -0.3%
Cc1ccnc(NS(=O)(=O)c2ccc(NC(=O)c3cc(-c4ccccc4)nc4ccccc34)cc2)n1 | -19.2% | ? | -20.7% | 2.5% | 6.1%
Cc1cc(C)cc(NC(=O)C2CCN(S(=O)(=O)c3cccc(-c4noc(C)n4)c3)CC2)c1 | -22.0% | -10.4%[59 µM] | -32.4% | 19.5% | 1.0%
Cc1cc(C)c(OCCn2ccnc2)c(C)c1 | -10.5% | 2.8%[59 µM] | -31.1% | 48.9% | -5.7%
CCCCCCCCN1C(=O)[C@H](CC(=O)NCCC(C)C)C[C@@]2(C(=O)OC)CCCCC=C12 | nt | nt | nt | nt | 0.6%
